Experimental data published in article PMC7862700, “An all-to-all approach to the identification of sequence-specific readers for epigenetic DNA modifications on cytosine”.

Legend:
Test in all cases: DAPPL (digital affinity profiling via proximity ligation, sequencing); 10 mM Tris-HCl pH 7.5, 50 mM NaCl, 1 mM DTT, 4% glycerol, room temperature, 30 min; GST-TFs on glutathione beads, 16-mer random dsDNA library, 0.1% formaldehyde crosslink after washing; high values mean tight binding
FLI1 = target: T1, FLI1 (Homo sapiens, UniProt Q01543 1-452); details: protein: recombinant; tags: N-terminal GST; dsDNA, one strand shown
T1 sequence: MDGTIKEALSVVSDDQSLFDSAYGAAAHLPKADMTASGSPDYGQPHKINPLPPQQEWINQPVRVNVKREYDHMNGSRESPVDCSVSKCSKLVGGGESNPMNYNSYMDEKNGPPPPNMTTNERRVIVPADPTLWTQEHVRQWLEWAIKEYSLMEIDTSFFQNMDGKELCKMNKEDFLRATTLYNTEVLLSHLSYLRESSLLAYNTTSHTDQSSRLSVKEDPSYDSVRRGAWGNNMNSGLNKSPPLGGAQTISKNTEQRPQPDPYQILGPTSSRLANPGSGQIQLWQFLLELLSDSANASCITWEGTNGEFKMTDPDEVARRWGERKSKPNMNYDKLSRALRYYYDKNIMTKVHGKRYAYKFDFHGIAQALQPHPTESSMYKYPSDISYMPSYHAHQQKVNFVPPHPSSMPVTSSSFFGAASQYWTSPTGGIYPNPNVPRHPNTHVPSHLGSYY
Outline: (§1)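 Pools of DNA-barcoded human transcription factors, expressed in yeast as GST fusions on glutathione beads and combined with a tag-only sample, were incubated with 200 nmole of a 16-mer random double-stranded DNA library. Incubation took 30 min at room temperature in Tris/NaCl/DTT/glycerol buffer and was followed by washing, 0.1% formaldehyde crosslinking, proximity ligation (BsaI/T4 ligase, 1 h, 37 °C), PCR amplification and sequencing on an Illumina NextSeq500. Binding signal is the ratio of a hexamer's read frequency for a factor to its frequency for the tag-only sample.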

ELK1 = target: T2, ELK1 (Homo sapiens, UniProt P19419 1-428); details: protein: recombinant; tags: N-terminal GST; dsDNA, one strand shown
T2 sequence: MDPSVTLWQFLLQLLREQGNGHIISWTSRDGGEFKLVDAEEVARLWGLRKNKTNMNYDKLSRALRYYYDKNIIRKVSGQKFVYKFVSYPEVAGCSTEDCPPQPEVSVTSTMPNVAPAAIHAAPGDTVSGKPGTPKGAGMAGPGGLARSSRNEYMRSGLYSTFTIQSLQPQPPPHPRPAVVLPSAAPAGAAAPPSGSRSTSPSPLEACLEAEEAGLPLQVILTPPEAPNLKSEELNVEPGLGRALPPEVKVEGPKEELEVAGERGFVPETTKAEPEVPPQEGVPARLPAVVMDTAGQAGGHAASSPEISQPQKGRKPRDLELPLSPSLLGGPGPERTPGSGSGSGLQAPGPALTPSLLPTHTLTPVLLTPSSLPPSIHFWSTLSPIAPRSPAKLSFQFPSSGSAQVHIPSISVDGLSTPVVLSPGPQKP
Outline: as §1

GABPA = target: T3, GABPA (Homo sapiens, UniProt Q06546 1-454); details: protein: recombinant; tags: N-terminal GST; dsDNA, one strand shown
T3 sequence: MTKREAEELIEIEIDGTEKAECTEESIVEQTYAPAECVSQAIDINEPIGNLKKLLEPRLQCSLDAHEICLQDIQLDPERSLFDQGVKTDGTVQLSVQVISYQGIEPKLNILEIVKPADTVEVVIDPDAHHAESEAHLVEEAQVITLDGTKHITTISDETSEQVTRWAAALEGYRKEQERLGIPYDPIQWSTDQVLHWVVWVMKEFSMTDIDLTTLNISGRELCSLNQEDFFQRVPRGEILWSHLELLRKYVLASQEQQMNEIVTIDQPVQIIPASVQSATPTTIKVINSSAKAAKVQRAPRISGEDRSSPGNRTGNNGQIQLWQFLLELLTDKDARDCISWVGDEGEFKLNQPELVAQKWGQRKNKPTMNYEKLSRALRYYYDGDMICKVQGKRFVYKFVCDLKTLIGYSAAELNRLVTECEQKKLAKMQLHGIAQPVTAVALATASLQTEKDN
Outline: as §1

ERG = target: T4, ERG (Homo sapiens, UniProt P11308 1-479); details: protein: recombinant; tags: N-terminal GST; dsDNA, one strand shown
T4 sequence: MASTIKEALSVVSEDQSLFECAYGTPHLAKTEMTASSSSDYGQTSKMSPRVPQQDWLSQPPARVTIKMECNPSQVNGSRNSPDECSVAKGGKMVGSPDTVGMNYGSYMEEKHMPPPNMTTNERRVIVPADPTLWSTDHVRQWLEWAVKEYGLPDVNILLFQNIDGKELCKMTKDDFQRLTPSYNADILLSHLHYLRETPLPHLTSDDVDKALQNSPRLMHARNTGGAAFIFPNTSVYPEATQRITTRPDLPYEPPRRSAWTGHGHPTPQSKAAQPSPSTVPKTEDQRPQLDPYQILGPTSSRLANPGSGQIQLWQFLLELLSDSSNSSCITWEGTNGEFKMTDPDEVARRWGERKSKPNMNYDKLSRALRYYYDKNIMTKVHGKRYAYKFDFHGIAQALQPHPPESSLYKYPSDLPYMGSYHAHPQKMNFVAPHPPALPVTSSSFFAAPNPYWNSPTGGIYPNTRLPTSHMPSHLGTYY
Outline: as §1

ELF1 = ELF1 (Homo sapiens, UniProt P32519 1-619); details: protein: recombinant; tags: N-terminal GST; dsDNA, one strand shown
Sequence of ELF1 (P32519 whole entry): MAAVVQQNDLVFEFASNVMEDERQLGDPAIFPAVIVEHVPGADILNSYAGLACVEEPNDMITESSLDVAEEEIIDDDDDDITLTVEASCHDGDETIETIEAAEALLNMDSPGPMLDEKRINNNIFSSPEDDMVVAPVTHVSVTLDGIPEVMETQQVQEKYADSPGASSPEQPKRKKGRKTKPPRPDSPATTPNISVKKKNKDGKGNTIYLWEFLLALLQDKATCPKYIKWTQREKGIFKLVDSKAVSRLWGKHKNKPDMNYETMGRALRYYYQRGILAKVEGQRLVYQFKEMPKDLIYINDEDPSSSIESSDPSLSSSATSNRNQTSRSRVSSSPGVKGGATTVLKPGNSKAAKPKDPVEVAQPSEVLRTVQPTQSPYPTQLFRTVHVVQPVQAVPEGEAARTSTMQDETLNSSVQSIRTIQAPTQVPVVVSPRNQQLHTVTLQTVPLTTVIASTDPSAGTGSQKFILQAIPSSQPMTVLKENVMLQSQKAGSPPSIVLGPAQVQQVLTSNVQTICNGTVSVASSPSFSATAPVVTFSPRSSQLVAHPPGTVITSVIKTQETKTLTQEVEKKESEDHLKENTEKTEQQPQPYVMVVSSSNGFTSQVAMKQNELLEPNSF
Outline: as §1

EHF = target: T5, EHF (Homo sapiens, UniProt Q9NZC4 1-300); details: protein: recombinant; tags: N-terminal GST; dsDNA, one strand shown
T5 sequence: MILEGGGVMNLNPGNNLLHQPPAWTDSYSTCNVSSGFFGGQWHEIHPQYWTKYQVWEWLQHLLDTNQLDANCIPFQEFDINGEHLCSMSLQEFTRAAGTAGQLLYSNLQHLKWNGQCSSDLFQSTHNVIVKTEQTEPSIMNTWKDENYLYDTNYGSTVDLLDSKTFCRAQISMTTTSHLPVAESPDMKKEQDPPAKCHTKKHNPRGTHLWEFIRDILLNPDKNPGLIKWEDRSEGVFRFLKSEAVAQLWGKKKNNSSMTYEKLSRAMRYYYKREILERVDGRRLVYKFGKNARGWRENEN
Outline: as §1

SPI1 = SPI1 (Homo sapiens, UniProt P17947 1-270); details: protein: recombinant; tags: N-terminal GST; dsDNA, one strand shown
Outline: as §1

SPIB = SPIB (Homo sapiens, UniProt Q01892 1-262); details: protein: recombinant; tags: N-terminal GST; dsDNA, one strand shown
Sequence of SPIB (Q01892 whole entry): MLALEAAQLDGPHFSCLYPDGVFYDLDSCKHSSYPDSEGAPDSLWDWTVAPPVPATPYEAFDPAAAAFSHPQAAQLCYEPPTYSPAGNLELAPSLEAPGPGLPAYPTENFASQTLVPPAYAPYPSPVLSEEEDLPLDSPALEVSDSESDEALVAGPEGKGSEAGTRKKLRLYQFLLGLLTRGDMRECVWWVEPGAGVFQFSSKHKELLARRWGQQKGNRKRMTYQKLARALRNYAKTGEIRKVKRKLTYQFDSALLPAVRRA
Outline: as §1

ELK3 = target: T6, ELK3 (Homo sapiens, UniProt P41970 1-407); details: protein: recombinant; tags: N-terminal GST; dsDNA, one strand shown
T6 sequence: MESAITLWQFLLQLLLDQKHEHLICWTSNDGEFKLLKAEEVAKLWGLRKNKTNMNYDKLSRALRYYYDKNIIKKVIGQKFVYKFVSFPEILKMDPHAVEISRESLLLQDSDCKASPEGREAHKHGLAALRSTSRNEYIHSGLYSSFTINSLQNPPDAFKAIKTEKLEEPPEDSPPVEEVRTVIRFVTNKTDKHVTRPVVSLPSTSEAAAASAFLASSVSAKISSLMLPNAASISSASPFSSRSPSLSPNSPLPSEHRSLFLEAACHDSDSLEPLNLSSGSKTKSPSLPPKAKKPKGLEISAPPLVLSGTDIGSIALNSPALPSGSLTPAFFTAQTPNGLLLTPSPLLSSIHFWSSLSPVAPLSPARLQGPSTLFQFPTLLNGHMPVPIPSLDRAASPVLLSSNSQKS
Outline: as §1

FEV = target: T7, FEV (Homo sapiens, UniProt Q99581 1-238); details: protein: recombinant; tags: N-terminal GST; dsDNA, one strand shown
T7 sequence: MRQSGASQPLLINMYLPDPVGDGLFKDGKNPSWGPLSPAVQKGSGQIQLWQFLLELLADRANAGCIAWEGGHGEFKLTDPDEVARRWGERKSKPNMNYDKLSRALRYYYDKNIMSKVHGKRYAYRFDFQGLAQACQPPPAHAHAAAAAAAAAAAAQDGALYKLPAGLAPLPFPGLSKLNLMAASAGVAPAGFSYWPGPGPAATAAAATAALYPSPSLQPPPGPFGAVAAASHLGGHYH
Outline: as §1

ETV5 = ETV5 (Homo sapiens, UniProt P41161 1-510); details: protein: recombinant; tags: N-terminal GST; dsDNA, one strand shown
Sequence of ETV5 (P41161 whole entry): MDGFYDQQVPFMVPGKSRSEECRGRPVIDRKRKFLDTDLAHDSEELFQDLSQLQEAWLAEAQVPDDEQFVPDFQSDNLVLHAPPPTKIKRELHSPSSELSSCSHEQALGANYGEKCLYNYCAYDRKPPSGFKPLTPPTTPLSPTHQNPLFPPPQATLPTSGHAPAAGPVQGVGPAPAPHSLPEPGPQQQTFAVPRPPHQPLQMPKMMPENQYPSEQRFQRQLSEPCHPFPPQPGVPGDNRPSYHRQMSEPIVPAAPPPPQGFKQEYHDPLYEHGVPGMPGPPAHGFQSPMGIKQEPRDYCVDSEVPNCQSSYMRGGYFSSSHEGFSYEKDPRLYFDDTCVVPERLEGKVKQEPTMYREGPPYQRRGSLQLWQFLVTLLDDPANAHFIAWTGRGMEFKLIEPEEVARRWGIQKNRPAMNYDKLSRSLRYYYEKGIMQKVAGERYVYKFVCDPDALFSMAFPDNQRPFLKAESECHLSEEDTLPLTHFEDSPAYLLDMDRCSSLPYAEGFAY
Outline: as §1

HSF1 = HSF1 (Homo sapiens, UniProt Q00613 1-529); details: protein: recombinant; tags: N-terminal GST; chain copies: 3; dsDNA, one strand shown
Sequence of HSF1 (Q00613 whole entry): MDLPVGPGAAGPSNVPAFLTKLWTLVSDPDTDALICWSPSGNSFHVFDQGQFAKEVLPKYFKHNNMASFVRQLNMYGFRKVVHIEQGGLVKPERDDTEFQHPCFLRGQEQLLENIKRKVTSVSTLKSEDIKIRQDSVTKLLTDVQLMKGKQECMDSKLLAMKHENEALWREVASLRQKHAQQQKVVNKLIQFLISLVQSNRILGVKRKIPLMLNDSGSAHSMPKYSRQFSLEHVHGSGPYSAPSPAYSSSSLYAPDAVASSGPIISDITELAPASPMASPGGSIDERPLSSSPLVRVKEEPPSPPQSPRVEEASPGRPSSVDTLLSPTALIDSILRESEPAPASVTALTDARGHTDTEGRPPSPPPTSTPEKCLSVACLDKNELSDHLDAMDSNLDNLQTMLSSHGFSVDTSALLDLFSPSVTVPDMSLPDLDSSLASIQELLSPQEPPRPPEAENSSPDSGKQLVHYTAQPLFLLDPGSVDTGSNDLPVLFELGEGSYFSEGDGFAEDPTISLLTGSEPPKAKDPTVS
Outline: as §1

SPIC = target: T8, SPIC (Homo sapiens, UniProt Q8N5J4 1-248); details: protein: recombinant; tags: N-terminal GST; dsDNA, one strand shown
T8 sequence: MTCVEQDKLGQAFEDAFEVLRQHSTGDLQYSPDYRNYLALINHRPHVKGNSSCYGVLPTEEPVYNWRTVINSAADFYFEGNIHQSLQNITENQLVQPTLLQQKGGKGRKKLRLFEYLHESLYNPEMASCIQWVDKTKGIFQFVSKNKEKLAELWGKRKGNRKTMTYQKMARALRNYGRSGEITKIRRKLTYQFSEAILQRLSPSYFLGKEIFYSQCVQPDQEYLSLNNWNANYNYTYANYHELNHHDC
Outline: as §1

ELF4 = ELF4 (Homo sapiens, UniProt Q99607 1-663); details: protein: recombinant; tags: N-terminal GST; dsDNA, one strand shown
Sequence of ELF4 (Q99607 whole entry): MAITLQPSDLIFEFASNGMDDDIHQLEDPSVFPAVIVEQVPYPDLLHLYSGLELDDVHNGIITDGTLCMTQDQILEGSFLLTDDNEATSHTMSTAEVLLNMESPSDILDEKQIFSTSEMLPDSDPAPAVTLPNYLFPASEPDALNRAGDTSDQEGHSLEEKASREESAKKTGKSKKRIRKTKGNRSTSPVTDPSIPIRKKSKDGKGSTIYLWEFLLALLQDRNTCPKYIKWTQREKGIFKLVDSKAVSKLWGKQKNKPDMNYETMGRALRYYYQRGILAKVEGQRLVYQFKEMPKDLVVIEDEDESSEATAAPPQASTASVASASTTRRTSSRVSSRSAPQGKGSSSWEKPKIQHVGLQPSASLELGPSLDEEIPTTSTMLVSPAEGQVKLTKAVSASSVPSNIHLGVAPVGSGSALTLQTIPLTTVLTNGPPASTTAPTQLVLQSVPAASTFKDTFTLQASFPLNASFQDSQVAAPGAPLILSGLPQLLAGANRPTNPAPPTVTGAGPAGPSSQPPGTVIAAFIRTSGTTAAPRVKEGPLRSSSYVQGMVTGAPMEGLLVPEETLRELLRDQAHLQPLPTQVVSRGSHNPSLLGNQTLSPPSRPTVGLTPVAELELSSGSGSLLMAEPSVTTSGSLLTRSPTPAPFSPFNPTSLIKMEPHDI
Outline: as §1

ELK4 = target: T9, ELK4 (Homo sapiens, UniProt P28324-2 1-405); details: protein: recombinant; tags: N-terminal GST; dsDNA, one strand shown
T9 sequence: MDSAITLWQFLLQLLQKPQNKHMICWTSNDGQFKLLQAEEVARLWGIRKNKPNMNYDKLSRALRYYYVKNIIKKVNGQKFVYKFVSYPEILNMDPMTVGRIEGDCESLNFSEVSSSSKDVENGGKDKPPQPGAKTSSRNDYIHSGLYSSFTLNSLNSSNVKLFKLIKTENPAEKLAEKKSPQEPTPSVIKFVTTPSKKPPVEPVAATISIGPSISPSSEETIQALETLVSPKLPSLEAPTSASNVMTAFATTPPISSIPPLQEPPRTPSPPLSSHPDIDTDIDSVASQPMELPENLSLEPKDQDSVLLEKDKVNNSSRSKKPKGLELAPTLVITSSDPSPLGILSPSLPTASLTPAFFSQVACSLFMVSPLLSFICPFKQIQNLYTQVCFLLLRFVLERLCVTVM
Outline: as §1

ETV2 = target: T10, ETV2 (Homo sapiens, UniProt O00321 1-342); details: protein: recombinant; tags: N-terminal GST; dsDNA, one strand shown
T10 sequence: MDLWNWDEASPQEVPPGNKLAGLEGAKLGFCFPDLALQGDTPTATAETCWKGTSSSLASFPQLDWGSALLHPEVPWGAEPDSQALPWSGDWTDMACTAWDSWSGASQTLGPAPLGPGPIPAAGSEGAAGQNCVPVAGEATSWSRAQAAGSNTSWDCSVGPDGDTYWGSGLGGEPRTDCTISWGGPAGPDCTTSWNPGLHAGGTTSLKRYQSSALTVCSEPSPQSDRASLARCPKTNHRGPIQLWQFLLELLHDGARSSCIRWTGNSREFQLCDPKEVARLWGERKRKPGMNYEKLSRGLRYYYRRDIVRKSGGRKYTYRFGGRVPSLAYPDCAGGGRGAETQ
Outline: as §1

ELF3 = target: T11, ELF3 (Homo sapiens, UniProt P78545 1-371); details: protein: recombinant; tags: N-terminal GST; dsDNA, one strand shown
T11 sequence: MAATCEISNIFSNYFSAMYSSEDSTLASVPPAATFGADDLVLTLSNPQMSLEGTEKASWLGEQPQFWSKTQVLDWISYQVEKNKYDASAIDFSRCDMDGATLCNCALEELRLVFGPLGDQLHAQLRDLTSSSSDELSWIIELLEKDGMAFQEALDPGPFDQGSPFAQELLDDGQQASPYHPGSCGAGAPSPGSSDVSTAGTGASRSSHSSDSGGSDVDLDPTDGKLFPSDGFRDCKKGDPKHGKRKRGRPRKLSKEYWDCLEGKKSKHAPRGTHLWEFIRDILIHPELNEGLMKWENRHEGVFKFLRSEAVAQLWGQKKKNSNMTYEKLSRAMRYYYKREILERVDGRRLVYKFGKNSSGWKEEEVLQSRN
Outline: as §1

CRX = CRX (Homo sapiens, UniProt O43186 1-299); details: protein: recombinant; tags: N-terminal GST; dsDNA, one strand shown
Sequence of CRX (O43186 whole entry): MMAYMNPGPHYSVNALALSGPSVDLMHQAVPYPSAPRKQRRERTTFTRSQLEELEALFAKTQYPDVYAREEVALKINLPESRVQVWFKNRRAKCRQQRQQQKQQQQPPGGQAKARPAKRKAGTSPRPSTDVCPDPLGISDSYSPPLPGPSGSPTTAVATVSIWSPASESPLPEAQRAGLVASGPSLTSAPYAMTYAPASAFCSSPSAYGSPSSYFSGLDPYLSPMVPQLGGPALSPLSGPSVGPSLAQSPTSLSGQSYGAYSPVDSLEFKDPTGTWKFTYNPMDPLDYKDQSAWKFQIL
Outline: as §1

ETV1 = ETV1 (Homo sapiens, UniProt P50549 1-477); details: protein: recombinant; tags: N-terminal GST; dsDNA, one strand shown
Sequence of ETV1 (P50549 whole entry): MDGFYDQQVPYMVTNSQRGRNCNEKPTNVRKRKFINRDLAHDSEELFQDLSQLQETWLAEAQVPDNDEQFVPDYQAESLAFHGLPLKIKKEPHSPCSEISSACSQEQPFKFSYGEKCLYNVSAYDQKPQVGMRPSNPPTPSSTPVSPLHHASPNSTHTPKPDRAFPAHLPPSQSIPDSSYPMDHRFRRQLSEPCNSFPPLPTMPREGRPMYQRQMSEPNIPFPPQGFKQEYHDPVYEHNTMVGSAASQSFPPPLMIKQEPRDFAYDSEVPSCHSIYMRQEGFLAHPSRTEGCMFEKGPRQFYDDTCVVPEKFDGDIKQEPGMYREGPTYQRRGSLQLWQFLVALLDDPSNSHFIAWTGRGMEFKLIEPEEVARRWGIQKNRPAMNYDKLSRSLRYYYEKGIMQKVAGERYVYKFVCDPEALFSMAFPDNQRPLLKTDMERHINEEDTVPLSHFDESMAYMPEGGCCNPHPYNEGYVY
Outline: as §1

CTTCAA
binding signal (FLI1): 1.44 fold enrichment (6-mer frequency, TF over GST control) | binding signal (ELK1): 1.35 fold enrichment (6-mer frequency, TF over GST control) | binding signal (GABPA): 1.35 fold enrichment (6-mer frequency, TF over GST control) | binding signal (ERG): 1.28 fold enrichment (6-mer frequency, TF over GST control) | binding signal (ELF1): 1.4 fold enrichment (6-mer frequency, TF over GST control) | binding signal (EHF): 1.26 fold enrichment (6-mer frequency, TF over GST control) | binding signal (SPI1): 1.27 fold enrichment (6-mer frequency, TF over GST control) | binding signal (SPIB): 1.4 fold enrichment (6-mer frequency, TF over GST control) | binding signal (ELK3): 1.13 fold enrichment (6-mer frequency, TF over GST control) | binding signal (FEV): 1.33 fold enrichment (6-mer frequency, TF over GST control) | binding signal (ETV5): 1.28 fold enrichment (6-mer frequency, TF over GST control) | binding signal (HSF1): 1.38 fold enrichment (6-mer frequency, TF over GST control) | binding signal (SPIC): 1.32 fold enrichment (6-mer frequency, TF over GST control) | binding signal (ELF4): 1.29 fold enrichment (6-mer frequency, TF over GST control) | binding signal (ELK4): 1.52 fold enrichment (6-mer frequency, TF over GST control) | binding signal (ETV2): 1.46 fold enrichment (6-mer frequency, TF over GST control) | binding signal (ELF3): 1.37 fold enrichment (6-mer frequency, TF over GST control) | binding signal (CRX): 1.22 fold enrichment (6-mer frequency, TF over GST control) | binding signal (ETV1): 1.36 fold enrichment (6-mer frequency, TF over GST control)
